Data from PubChem BioAssay AID2073 (Sanford-Burnham Center for Chemical Genomics, 2009).
Several values for one entry are separate records, joined by “and”; a condition that tells them apart may be missing. Equal entries are not always repeated. Among all 290,000 compounds or so, about 570 (0.2%) were called active. Roughly 1% stayed inconclusive and do not appear here. Cut-off read from the data, not from the text of the source: active = inhibition mostly above about 51% (no sharp cut-off); inconclusive = no clear call, values can overlap the other calls; inactive = mostly below about 53%. This excerpt belongs to a sample that is enriched for actives.

Target: Voltage-dependent N-type calcium channel subunit alpha-1B (Homo sapiens) (UniProt Q00975)
Assay: inhibitors of Mint1-CaV2.2 protein interaction, biochemical, HTRF (AID 2073)
Conditions: at 20 µM, stronger effect = higher value
[1] = measured here: average of repeat tests

Chain of Voltage-dependent N-type calcium channel subunit alpha-1B (Homo sapiens) (Q00975 whole entry, looked up): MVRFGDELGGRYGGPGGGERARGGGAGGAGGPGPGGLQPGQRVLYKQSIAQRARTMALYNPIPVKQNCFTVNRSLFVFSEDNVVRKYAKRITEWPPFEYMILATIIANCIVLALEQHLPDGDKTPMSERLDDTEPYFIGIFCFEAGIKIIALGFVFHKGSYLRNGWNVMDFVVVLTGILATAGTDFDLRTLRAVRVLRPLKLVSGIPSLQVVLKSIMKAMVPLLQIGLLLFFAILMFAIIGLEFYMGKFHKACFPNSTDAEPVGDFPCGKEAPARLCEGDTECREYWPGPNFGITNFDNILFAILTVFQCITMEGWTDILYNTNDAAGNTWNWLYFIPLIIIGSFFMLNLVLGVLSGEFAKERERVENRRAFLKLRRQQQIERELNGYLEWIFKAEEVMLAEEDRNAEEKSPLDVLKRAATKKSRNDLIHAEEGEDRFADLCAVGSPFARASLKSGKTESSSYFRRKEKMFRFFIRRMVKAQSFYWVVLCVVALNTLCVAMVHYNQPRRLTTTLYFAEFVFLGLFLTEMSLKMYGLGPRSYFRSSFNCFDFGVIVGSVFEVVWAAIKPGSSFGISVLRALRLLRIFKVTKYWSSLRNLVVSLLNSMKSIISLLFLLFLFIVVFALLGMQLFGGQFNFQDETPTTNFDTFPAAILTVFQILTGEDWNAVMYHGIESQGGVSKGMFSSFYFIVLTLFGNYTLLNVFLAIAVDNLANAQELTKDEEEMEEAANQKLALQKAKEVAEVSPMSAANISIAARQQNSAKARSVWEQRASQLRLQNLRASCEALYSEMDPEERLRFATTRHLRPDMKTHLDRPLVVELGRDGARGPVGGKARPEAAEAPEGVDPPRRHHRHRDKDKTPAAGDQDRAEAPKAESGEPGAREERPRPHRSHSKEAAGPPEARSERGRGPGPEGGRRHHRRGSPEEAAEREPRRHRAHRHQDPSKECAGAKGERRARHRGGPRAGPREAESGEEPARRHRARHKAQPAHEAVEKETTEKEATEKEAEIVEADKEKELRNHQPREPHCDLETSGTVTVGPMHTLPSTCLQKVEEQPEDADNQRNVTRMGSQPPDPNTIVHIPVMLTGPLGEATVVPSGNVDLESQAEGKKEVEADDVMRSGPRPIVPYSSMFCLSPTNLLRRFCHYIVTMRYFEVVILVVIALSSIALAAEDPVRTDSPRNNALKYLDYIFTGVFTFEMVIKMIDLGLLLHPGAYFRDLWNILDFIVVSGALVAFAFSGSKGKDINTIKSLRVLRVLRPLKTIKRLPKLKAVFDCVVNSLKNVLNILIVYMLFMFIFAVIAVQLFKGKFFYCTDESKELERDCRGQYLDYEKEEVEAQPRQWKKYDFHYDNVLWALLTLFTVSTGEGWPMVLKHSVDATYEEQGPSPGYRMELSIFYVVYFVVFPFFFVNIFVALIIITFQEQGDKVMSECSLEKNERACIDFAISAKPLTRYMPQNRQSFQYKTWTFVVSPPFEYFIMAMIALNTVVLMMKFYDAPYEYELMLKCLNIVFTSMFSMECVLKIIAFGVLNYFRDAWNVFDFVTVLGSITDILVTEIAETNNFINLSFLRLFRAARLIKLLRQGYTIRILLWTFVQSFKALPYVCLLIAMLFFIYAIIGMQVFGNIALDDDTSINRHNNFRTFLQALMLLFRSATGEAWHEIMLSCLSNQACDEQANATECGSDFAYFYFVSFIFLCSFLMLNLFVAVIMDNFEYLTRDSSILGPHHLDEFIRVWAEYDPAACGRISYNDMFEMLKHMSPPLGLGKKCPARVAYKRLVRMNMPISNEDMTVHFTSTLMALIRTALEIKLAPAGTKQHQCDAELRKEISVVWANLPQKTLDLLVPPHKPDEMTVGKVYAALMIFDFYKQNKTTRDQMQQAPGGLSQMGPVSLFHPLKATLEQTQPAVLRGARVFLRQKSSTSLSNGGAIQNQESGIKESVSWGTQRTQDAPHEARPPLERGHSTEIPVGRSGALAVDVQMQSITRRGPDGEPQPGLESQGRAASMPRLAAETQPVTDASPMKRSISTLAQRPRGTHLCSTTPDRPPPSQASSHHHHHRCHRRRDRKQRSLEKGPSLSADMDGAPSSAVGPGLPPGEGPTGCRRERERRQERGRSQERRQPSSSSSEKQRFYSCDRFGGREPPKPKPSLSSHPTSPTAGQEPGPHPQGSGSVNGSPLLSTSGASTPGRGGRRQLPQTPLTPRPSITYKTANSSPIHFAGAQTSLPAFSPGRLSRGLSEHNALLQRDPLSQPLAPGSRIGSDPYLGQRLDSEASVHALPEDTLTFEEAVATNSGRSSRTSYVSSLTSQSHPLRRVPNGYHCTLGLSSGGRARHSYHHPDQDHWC

| Compound | inhibition | inhibition [1] [%] |
| --- | --- | --- |
| COc1ccc2nc(-c3ccccc3)[nH]c2c1 | 11.7% (inactive) | – |
| O=S(=O)(c1ccc(F)c(F)c1)N1CCCc2ccccc21 | -1.2% (inactive) | – |
| Cc1ccc(C(=O)NCCc2nnc3ccc(NCc4ccc5c(c4)OCO5)nn23)cc1 | -1.4% (inactive) | – |
| Cc1ccccc1OCC(=O)OC(C(=O)c1ccccc1)c1ccccc1 (stereo not given) | 12.2% (inactive) | – |
| CCCCCCC(=O)N(O)C1CC(=O)N(c2ccc(C)cc2)C1=O (stereo not given) | 12.5% (inactive) | – |
| O=C(O)CCCCC1SCC2NC(=O)NC21 (stereo not given) | 8.5% (inactive) and -9.5% (inactive) | – |
| COc1cc(C2c3c([nH]c(=O)[nH]c3=O)Nc3ccc4ccccc4c32)cc(OC)c1OC (stereo not given) | 82.8% (active) | – |
| CCCC(=O)N(Cc1cc(=O)[nH]c2ccccc12)c1ccc(C)cc1 | 14.9% (inactive) | – |
| COc1ccc2oc(=Nc3ccccc3)c(-c3nc4ccccc4[nH]3)cc2c1 | 37.9% (inactive) | – |
| Cc1ccc2cc(CN(C(=O)c3cccs3)c3ccccc3)c(=O)[nH]c2c1 | 4.6% (inactive) | – |
| CCCCP(=O)(CCCC)Cc1ccccc1 | -0.8% (inactive) | – |
| Cc1cccc(C)c1-n1c(C)nn(CC2CC2)c1=O | -5.7% (inactive) | – |
| O=C(CSc1nnc(-c2ccccc2O)o1)Oc1ccc(Br)cc1 | 3% (inactive) | – |
| FC(F)(F)c1ccccc1Nc1nccs1 | -8.5% (inactive) | – |
| O=C(Nc1cccc(S(=O)(=O)N2CCCCC2)c1)c1c2c(nc3ccccc13)CCN(Cc1ccccc1)C2 | 40.8% (inactive) | – |
| COc1ccc(N2C(=O)C(Cl)=C(Oc3cccc(OC)c3)C2=O)cc1 | 56.7% (active) | – |
| O=C1c2cccc3c(N4CCCCC4)ccc(c23)C(=O)N1CCO | 24.6% (inactive) | – |
| COc1cc(/C=C2\SC(N)=NC2=O)ccc1OCC(=O)Nc1ccc(C)cc1 | 61.4% (active) | – |
| COc1cc(CNc2ccc3[nH]c(=O)[nH]c3c2)ccc1OCC(=O)NC(C)(C)C | 43.9% (inactive) | – |
| CCOc1ccc(/C=c2\sc3nc(-c4ccco4)nn3c2=O)cc1OCC | 31.7% (inactive) | – |
| CCOC(=O)N1CCN(c2ccccc2OC)CC1 | -13.4% (inactive) | – |
| COC(=O)N1CC(c2ccccc2)CC1=O (stereo not given) | -7.4% (inactive) | – |
| COc1ccc(/C=C2\SC(=O)N(CCC(=O)Nc3ccc(S(=O)(=O)Nc4nccs4)cc3)C2=O)cc1 | 25.3% (inactive) | – |
| CCC1Oc2ccc(C)cc2N(CC(=O)N(Cc2cccnc2)Cc2ccc(C)o2)C1=O (stereo not given) | 52.5% (active) | – |
| Cc1ccc(-c2nc(CN(C)C3CCOC3)c(C)o2)s1 (stereo not given) | 7.1% (inactive) | – |

| Compound | inhibition | inhibition [1] [%] |
| --- | --- | --- |
| NC(=O)c1cc(N2C(=O)C=CC2=O)ccc1Cl | 47% (inactive) | – |
| CCC(=O)N1CCc2cc(S(=O)(=O)CCC(=O)Nc3ccc(OC)c(OC)c3)ccc21 | 5.3% (inactive) | – |
| CCCc1ccc(-c2cc(C(=O)N/N=C/c3ccc([N+](=O)[O-])o3)c3ccccc3n2)cc1 | 27.9% (inactive) | – |
| COc1ccc(C(=O)/C=C/C(=O)N(CC(=O)NC2CCCCC2)Cc2ccccc2OC)c(O)c1 | 11.5% (inactive) | – |
| COc1ccc(CNC(=O)C(C)OC(=O)c2cccn2C)cc1 (stereo not given) | -0.9% (inactive) | – |
| CCCCc1ccc(-c2csc(/C(C#N)=C/c3ccc(C)o3)n2)cc1 | 16.8% (inactive) | – |
| COc1ccc(S(=O)(=O)N2c3cc(C)ccc3OCC2C(C)(C)C)cc1 (stereo not given) | -0.4% (inactive) | – |
| COc1cc(/C=N/n2cnnc2)ccc1OC(=O)c1ccco1 | 1.6% (inactive) | – |
| COc1ccc(-c2nnc(SCC(=O)NC(=O)NCc3ccccc3)o2)cc1 | 55.3% (active) | – |
| CCOC(=O)c1c(NC(=O)CN2CCN(C(=O)c3ccco3)CC2)sc(C(N)=O)c1C | 0% (inactive) | – |
| Cc1ccc(C)c(N(C(=O)c2csnn2)C(C(=O)NC2CCCCC2)c2ccccn2)c1 (stereo not given) | 1.3% (inactive) | – |
| O=C(NCC1CCCO1)/C(=C/c1ccccc1)NC(=O)c1ccccc1 (stereo not given) | -11.4% (inactive) | – |
| Cc1ccc(C2=CSC3=NNC4(CCCCC4)NN23)cc1 | 8.9% (inactive) | – |
| COc1cccc(-c2nn(-c3ccccc3)cc2C(=O)O)c1 | 1.6% (inactive) | – |
| COc1cc(/C=C/c2ccc3cccc(O)c3n2)ccc1O | 21.1% (inactive) | – |
| O=C(COc1ccc(Br)cc1Cl)c1ccc[nH]1 | 24.7% (inactive) | – |
| N#CC(C#N)=c1ccc2c(c1)N1C3=C(CCCC3)CC3CCCCC31N=2 (stereo not given) | -36.3% (inactive) | – |
| CCn1c(=O)c(=O)[nH]c2cc(C(=O)Nc3ccc(S(=O)(=O)N4CCCC4)cc3)ccc21 | 19.2% (inactive) | – |
| CC(c1nnc(SCC(=O)Nc2cccnc2Cl)n1Cc1ccccc1)N(C)C (stereo not given) | 1% (inactive) | – |
| Cc1ccc(C(=O)N/N=C/c2c(O)ccc3ccccc23)cn1 | 14.1% (inactive) | – |
| CN(Cc1ccccc1F)C(=O)c1ccccc1Sc1ccccc1C#N | -14.5% (inactive) | – |
| Nc1ccc2c(c1)C/C(=C/c1ccco1)C2=O | 87.9% (active) | – |
| CC(/C=N/NC(=O)c1cc(-c2ccc3ccccc3c2)n[nH]1)=C\c1ccco1 | 73.3% (active) | – |
| CS(=O)(=O)Nc1cccc2[nH]ncc12 | 6.1% (inactive) | – |
| O=C(COC(=O)CCC(=O)c1cccs1)NCc1ccco1 | 57.8% (active) | – |

| Compound | inhibition | inhibition [1] [%] |
| --- | --- | --- |
| CCCN1C2=NCCN2c2ccccc21 | 2.5% (inactive) | – |
| Cc1ncc(CO)c(/C=N/NC(=S)Nc2cccc(Cl)c2)c1O | 53.7% (active) | – |
| CS(=O)(=O)C1=NSC2=NC(=O)/C(=C\c3cccn3-c3ccccc3Cl)C(=N)N21 | 68.7% (active) | – |
| CCCCCC(=O)N(O)C1CC(=O)N(c2ccccc2)C1=O (stereo not given) | 44.4% (inactive) | – |
| O=C(COC(=O)c1ccc(O)cc1)Nc1cccc(S(=O)(=O)NC2=NCCCCC2)c1 | -9.8% (inactive) | – |
| O=C(Nc1nc(-c2cccnc2)cs1)c1ccc([N+](=O)[O-])cc1 | 19% (inactive) | – |
| O=c1nc2c(O)cccn2c2c1c(=O)[nH]c1ccccc12 | 66.4% (active) | – |
| O=C1C2C3C=CC(C3)C2C(=O)N1c1ccc(-c2nc3ccccc3o2)cc1 (stereo not given) | 15.5% (inactive) | – |
| COC(=O)C1=C(C)NC(C)=C(C(=O)OC)C1c1cc2cc(C)ccc2[nH]c1=O | 17.4% (inactive) | – |
| COC(=O)Cn1c(C)nc2c(sc3nc(C)cc(C)c32)c1=O | 7.1% (inactive) | – |
| COc1cc(CNc2ccc3[nH]c(=O)[nH]c3c2)cc(Cl)c1OCC(=O)NC(C)(C)C | 51.8% (active) | – |
| NC(=O)c1ccccc1NC(=O)CN1CCOCC1 | -0.5% (inactive) | – |
| C=CCOc1ccc(/C=C2\SC(N)=NC2=O)cc1OC | 10.2% (inactive) | – |
| COC(=O)c1sccc1NC(=O)c1ccc(C(C)C)cc1 | 1% (inactive) | – |
| O=c1c2c([N+](=O)[O-])cc([N+](=O)[O-])cc2sn1Cc1ccccc1 | 43.2% (inactive) | – |
| Cc1nn(C)c(C)c1CS(=O)(=O)c1ccccc1 | -4% (inactive) | – |
| O=C(Nc1nc(-c2ccco2)c(-c2ccco2)s1)C1CCC1 | 58.1% (inactive) | 1.4 |
| CCN(CC)c1nc2c3c(nc4c(c3c1C#N)CC(=O)N4c1ccc(Cl)cc1)NC(C)=N2 | 15.5% (inactive) | – |
| Cc1cccc(N/N=C2/COC(C)(C)CC2=O)c1 | 4.2% (inactive) | – |
| CNC(=S)N(CCc1cccc(C)c1)Cc1cc2cc(OC)c(OC)cc2[nH]c1=O | 46.2% (inactive) | – |
| O=C(N/N=C/c1ccco1)c1cc(-c2ccc3ccccc3c2)n[nH]1 | 5.5% (inactive) | – |
| Cc1ccc2c(c1)N(CCCC(=O)NCc1ccc3c(c1)OCO3)C(=O)CO2 | 9.3% (inactive) | – |
| Cc1ccc(-n2ncc3c2CCCC3NC(=O)CCc2c(C)noc2C)cc1C (stereo not given) | 16.6% (inactive) | – |
| Brc1ccc(C2=Nc3cccc4cccc(c34)N2)o1 | -20.5% (inactive) | – |
| O=C(Nc1cccc(Cl)c1)Nc1nnc(-c2ccncc2)s1 | 56.2% (active) | – |

| Compound | inhibition | inhibition [1] [%] |
| --- | --- | --- |
| C#CCOCCOCCOCCNc1nc(N2CCN(C(=O)[C@H](Cc3ccc(O)cc3)n3cc([C@@H](N)CC(C)C)nn3)CC2)nc(N2CCN(C(=O)[C@H](Cc3cc4ccccc4[nH]3)n3cc([C@@H](N)CC(C)C)nn3)CC2)n1 | 22.3% (inactive) | – |
| CN(C(=S)Nc1ccc(SC(F)F)cc1)C(c1ccccc1)c1ccccc1 | -7.4% (inactive) | – |
| CC(Oc1ccc(F)cc1Br)c1nc2ccccc2c(=O)[nH]1 (stereo not given) | 10.2% (inactive) | – |
| CC(=O)Nc1ccc(NC(=O)COC(=O)c2cnccn2)cc1 | 15.7% (inactive) | – |
| COc1ccccc1-c1cc(C(=O)Nc2cc(C)n(Cc3ccc(Cl)cc3)n2)no1 | 7.9% (inactive) | – |
| Cc1cccc(Oc2sc(C(=O)c3ccccc3)c(N)c2C#N)c1C | 4.2% (inactive) | – |
| COc1ccc2c(C(=O)CN3CCSCC3)c[nH]c2c1 | 25.2% (inactive) | – |
| C#CCOCCOCCOCCNc1nc(N2CCN(C(=O)C(Cc3ccc(O)cc3)n3cc(C(N)CC(C)C)nn3)CC2)nc(N2CCN(C(=O)C(Cc3cc4ccccc4[nH]3)n3cc(C(N)Cc4ccc(O)cc4)nn3)CC2)n1 (stereo not given) | 14.6% (inactive) | – |
| O=C(OCn1ncc(Cl)c(Cl)c1=O)c1ccc(F)cc1 | -3% (inactive) | – |
| O=C(O)CC(C(=O)O)N1C(=O)/C(=C/C=C/c2ccco2)SC1=S (stereo not given) | 27.4% (inactive) | – |
| COc1cc(C2CC(=O)N3CN(c4ccccc4C)CSC3=C2C#N)cc(OC)c1OC (stereo not given) | 90.6% (inactive) | 32.6 |
| COc1ccc(N(CC(=O)NCc2ccco2)S(C)(=O)=O)cc1 | 2.6% (inactive) | – |
| Cc1ccc(CSc2nnc(SCC(=O)N/N=C/c3c[nH]c4ccccc34)s2)cc1 | 59.7% (active) | – |
| COC(=O)CCC(NC(=O)c1cc(-c2ccc3c(c2)OCCO3)oc1C)C(=O)OC (stereo not given) | 61.5% (active) | – |
| O=c1oc2c(CN3CCN(CCO)CC3)c(O)ccc2cc1-c1ccccn1 | 30.4% (inactive) | – |
| Cc1ccc(Nc2nc(=O)c3cccnc3s2)cc1 | 2.2% (inactive) | – |
| CC(=O)Cn1cnc2c(sc3nc(C)cc(C)c32)c1=O | -5.8% (inactive) | – |
| CCS(=O)(=O)N1CCCC(C(=O)N2CCc3ccccc3C2)C1 (stereo not given) | 0% (inactive) | – |
| Cc1ccc(Nc2nc(-c3c(C)nc4ncccn34)cs2)cc1 | 7.5% (inactive) | – |
| Cc1ccc(N2C(=O)C3C4CC(=O)C(c5ccccc54)C3C2=O)cc1C (stereo not given) | -1.5% (inactive) | – |
| O=C1CCCC(=NCc2ccco2)C1 | -7.5% (inactive) | – |
| Cc1ccc2c(CN3CCN(Cc4ccccc4)CC3)cc(=O)oc2c1C | 6.6% (inactive) | – |
| O=C(O)C1CCC(N2C(=O)C3CCCCC3C2=O)CC1 (stereo not given) | -2.9% (inactive) | – |
